Consider 95 molecules from PubChem BioAssay AID588397 (National Center for Advancing Translational Sciences (NCATS), 2011).

About 1,000 (77%) of roughly 1,300 compounds were called active. Another 7% or so got no clear call; they are omitted. The call rests on the fitted dose curve; in most records, active means well fitted inhibition curve with a large enough effect; inconclusive means small, poorly fitted or top-dose-only effect; inactive means no such curve, though single readings can be large or run the other way. The set was probably picked from earlier hits. The list shows a part of the results.
On the % scale 0 is the no-effect control and ±100 the full control effect; potency means the concentration at half of the fitted maximal effect.

The nature of this assay: qHTS of small molecules that selectively kill Giardia lamblia: Hit Validation.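 Further: viability measured as ATP content by luminescence so killing lowers signal; trophozoites exposed to compounds for 48 h anaerobically at 37 °C; nearly all actives have a fitted effect of over 65% in size.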 The conditions noted are these: Giardia lamblia trophozoite viability, dose-response; series mostly up to 38.3 µM; activity change, negative = killing: at the top concentration. In short, it runs like this: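 Anaerobic 48 hrs incubation at 37 deg C of 100 trophozoites/well with test compounds; ATPLite 1-Step luminescence, 15-30 min RT, reports cellular ATP as viability.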
As to `CN(C(=O)c1ccc(NC(=O)Cc2ccc(NC(=O)C3CCCN(S(=O)(=O)c4cccc([N+](=O)[O-])c4)C3)cc2)cc1)C1CCCC1` (stereo not given), the “activity change, negative = killing” value is 1.44% (inactive).
Same read-out and setting: in the case of `O=C(NCC(c1ccco1)N1CCCC1)c1ccc(S(=O)(=O)Nc2ccccc2Cl)cc1` (stereo not given) it was -15.3% (inactive).
Take `Cn1c([N+](=O)[O-])cnc1COC(N)=O`: the Potency was 1160 nM (active).
As to `O=[N+]([O-])c1ccc(/C=N/Nc2nc(N3CCCCC3)nc(N3CCCCC3)n2)o1`, the Potency was 1160 nM (active).
Consider `COc1ccc2oc(=Nc3ccccc3)c(-c3nc4ccccc4[nH]3)cc2c1`, for which the Potency is 4100 nM (active).
As for `Cc1cc2ncn(/N=C/c3ccc([N+](=O)[O-])s3)c2cc1C`, the Potency was 1300 nM (active).
Take `Cn1nc(N)c2c(-c3ccc(Cl)cc3)c(C#N)c(N)nc21`: the Potency is 2900 nM (active).
Same read-out and setting: in the case of `O=C(NCc1nnnn1-c1ccc(F)cc1)c1ccc([N+](=O)[O-])o1` it was 1450 nM (active).
For the molecule `Cc1ccc(S(=O)(=O)N2[C@@H](c3ccc(F)cc3)C(C(=O)O)=CC[C@H]2c2ccc3c(c2)OCO3)cc1`, the “activity change, negative = killing” value was -45.2% (inactive).
As for `Cc1ccc(-n2nc3c(N4CCC(C(=O)NCc5cccc(F)c5)CC4)nnc(C)c3c2C)cc1`, the “activity change, negative = killing” value is -12.7% (inactive).
`COc1ccc(-c2ccc([C@H]3[C@@H]4C=CCC[C@@]4(C)C(=O)N3Cc3ccccc3)c(F)c2)cc1OC`: the “activity change, negative = killing” value is -4.14% (inactive).
Consider `COc1ccc2c3n([n+]([O-])c2c1)CCN=C3c1ccc(Cl)cc1`, for which the Potency is 579 nM (active).
`COc1cc(C2CC(=O)Oc3cc(C)c(Cl)c(C)c32)cc(OC)c1OC` (stereo not given): the “activity change, negative = killing” value is -5.49% (inactive).
On to `CN1N/C(=C\c2ccccc2)N=C2C(=O)N(C)C(=O)N=C21`, for which the Potency is 259 nM (active).
Turning to `Cc1ccc(C)c(N2CCN(C(=S)Nc3ccc4nc(N5CCN(C)CC5)cc(C)c4c3)CC2)c1`, the Potency was 1300 nM (active).
Still for that read-out and setting: next, `O=C1c2ccccc2C(=O)C1c1ccncc1`: 7290 nM (active); `O=c1[nH]c(=O)c2cc([N+](=O)[O-])cc([N+](=O)[O-])c2[nH]1`: 4100 nM (active); `Cc1ccc(CN=c2c([N+](=O)[O-])nn(-c3ccc(Cl)cc3)n2O)cc1`: 7290 nM (active).
Same read-out and setting: in the case of `COc1ccc(CC(=O)Nc2ncc([N+](=O)[O-])s2)cc1OC` it was 259 nM (active).
As to `O=C(N/N=C/c1ccc([N+](=O)[O-])o1)C1CC1`, the Potency is 1160 nM (active).
On to `CCOC(=O)N1CCN(C(=O)c2ccc(Cl)c(NC(=O)c3cccs3)c2)CC1`, for which the “activity change, negative = killing” value is 19.9% (inactive).
`CCCSc1nc2c(c(=O)n1CC)SC(C)C2` (stereo not given): the “activity change, negative = killing” value was -12.4% (inactive).
`O=[N+]([O-])c1cn(-c2nc(-c3ccco3)cc(C(F)(F)F)n2)cn1`: the Potency is 2590 nM (active).
Same read-out and setting: in the case of `N#CC1C=Cc2c(ccc3ccccc23)N1C(=O)c1ccccc1` (stereo not given) it was 1630 nM (active).
For the molecule `O=C(/C=C/c1cccnc1)/C=C/c1cccnc1`, the Potency is 18300 nM (active).
For the molecule `Cc1cc(C)n(S(=O)(=O)c2ccccc2[N+](=O)[O-])n1`, the Potency is 1830 nM (active).
On the same count and under the same terms, next, `CN1C(=O)/C(=C/c2ccc(O)c([N+](=O)[O-])c2)NC1=S`: 3260 nM (active); `O=[N+]([O-])c1ccc(/C=N/n2c(CO)nc3ccccc32)s1`: 650 nM (active).
As to `Cc1cccc(NC(=O)c2ccc([N+](=O)[O-])o2)c1`, the Potency is 729 nM (active).
As to `O=C(c1ccco1)N1CCN(c2c([N+](=O)[O-])nn(-c3cccc(Cl)c3)[n+]2[O-])CC1`, the Potency is 2590 nM (active).
The same measure, in the same setting: next, `Cc1ccc(NC(=O)c2ccc([N+](=O)[O-])o2)cc1C`: 460 nM (active); `O=C(COc1ccccc1)N/N=C/c1ccc([N+](=O)[O-])o1`: 460 nM (active).
`CC(Oc1ccccc1)C(=O)Nc1nnc(S(=O)(=O)N2CCCCCC2)s1` (stereo not given): the Potency was 5160 nM (active).
On the same count and under the same terms, next, `CN(C)c1ccc(C2Nc3cccc4cccc(c34)N2)cc1`: 3650 nM (active); `CCOC(=O)C1CCN(c2c([N+](=O)[O-])c(C(Cl)Cl)nn2-c2ccccc2)CC1`: 2900 nM (active).
Still for that read-out and setting: next, `NCCCn1c(C(=O)c2cc(Cl)c(N)c(Cl)c2)c2ccc(C(F)(F)F)cc2[n+]1[O-]`: 1450 nM (active).
Consider `Cn1nc(N)c2c(-c3ccccc3)c(C#N)c(N)nc21`, for which the Potency is 4600 nM (active).
Take `COc1cccc(CNCc2cccc(Br)c2)c1OC`: the “activity change, negative = killing” value was 7.37% (inactive).
Turning to `CC(C)C[C@H](NC(=O)c1[nH]cnc1C(=O)N[C@H](C)c1ccccc1)C(=O)OCc1ccccc1`, the “activity change, negative = killing” value is -11.2% (inactive).
On to `CC(=O)NC(Cc1ccccc1F)C(=O)NC1CCN(c2ncccc2[N+](=O)[O-])CC1` (stereo not given), for which the Potency is 2310 nM (active).
Consider `O=C(/C=C/c1ccc([N+](=O)[O-])cc1)Nc1ncc([N+](=O)[O-])s1`, for which the Potency was 650 nM (active).
Regarding `NC(=O)c1c(NC(=O)CCCn2cnc([N+](=O)[O-])n2)sc2c1CCCC2`, the Potency was 7290 nM (active).
Same read-out and setting: in the case of `Cc1oc2cc([N+](=O)[O-])c(O)c([N+](=O)[O-])c2c1C(=O)c1ccc(Cl)cc1` it was 2590 nM (active); in that of `Cc1ccc(NCC(=O)N/N=C\c2ccc([N+](=O)[O-])o2)cc1`, 650 nM (active).
With `Cc1cccc(N2CCN(C(=S)Nc3ccc4nc(N5CCN(C)CC5)cc(C)c4c3)CC2)c1C`, the Potency was 1030 nM (active).
In the case of `Cc1cccc(CCN=c2c([N+](=O)[O-])nn(-c3ccccc3)n2O)c1`, the Potency was 2900 nM (active).
On the same count and under the same terms, next, `C(=C\c1nc2ccccc2s1)/c1ccc2c(c1)OCO2`: 2310 nM (active); `CC(NC(=O)c1ccc([N+](=O)[O-])o1)C1CC2CCC1C2` (stereo not given): 1450 nM (active).
Same read-out and setting: in the case of `O=C(NC(=S)Nc1ccc(CN2CCOCC2)cc1)c1ccc([N+](=O)[O-])cc1Cl` it was 4100 nM (active); in that of `Cc1c(NC(=O)c2ccc([N+](=O)[O-])o2)cccc1-c1nc2ncccc2o1`, 918 nM (active).
Consider `COc1ccc(S(=O)(=O)Nc2c(O)c3ccccc3oc2=O)cc1`, for which the “activity change, negative = killing” value is -9.08% (inactive).
As for `O=C(N/N=C/c1ccc([N+](=O)[O-])s1)c1ccccc1Br`, the Potency was 1630 nM (active).
Still for that read-out and setting: in the case of `COc1ccc(/C=N/Nc2cc(C)nc3c(C)cccc23)cc1` it was 818 nM (active); in that of `Cc1cccc(-n2nc([N+](=O)[O-])c(=NCc3cccnc3)n2O)c1`, 4100 nM (active).
The same measure, in the same setting: next, `O=[N+]([O-])c1ccc(CN2CCN(c3ccc(Cl)cc3)CC2)o1`: 729 nM (active); `O=c1c([N+](=O)[O-])cc(C(F)(F)F)cn1Cc1cccc(Cl)c1`: 2310 nM (active).
As for `C#CCCOC(=O)Nc1ccccc1`, the “activity change, negative = killing” value is -5.13% (inactive).
In the case of `COc1ccc(Cn2ccnc2SCC(=O)NC2CCCC2)cc1`, the “activity change, negative = killing” value was -1.53% (inactive).
`COc1cc(/C=C(\NC(=O)c2ccccc2)C(=O)NCCO)c([N+](=O)[O-])cc1OC`: the “activity change, negative = killing” value is 18.6% (inactive).
With `Cc1ccc(C(=O)Nc2ccc3c(c2)OCCO3)o1`, the Potency was 7290 nM (active).
Still for that read-out and setting: next, `COc1ccccc1Nc1cc(C)nc2c(C)ccc([N+](=O)[O-])c12`: 2590 nM (active); `Clc1ccc2c(N/N=C/c3ccccc3Br)ccnc2c1`: 1630 nM (active); `CN(C)/[N+]([O-])=N/Oc1ccc([N+](=O)[O-])cn1`: 2590 nM (active).
Regarding `COc1ccc(CCNC(=O)C23CCC(C)(C(=O)C2=O)C3(C)C)cc1OC` (stereo not given), the “activity change, negative = killing” value was -8.09% (inactive).
`Cc1ccc(CCNC(=O)CN2C(=O)COc3ccc(S(=O)(=O)N4CCOCC4)cc32)cc1`: the “activity change, negative = killing” value was -1.26% (inactive).
As for `CCN(C(=O)N(CC)c1ccccc1)c1ccccc1`, the “activity change, negative = killing” value is -33.4% (inactive).
`O=C1c2ccccc2C(=O)c2c1ccc1c(=O)n(C3CCCCC3)[nH]c21`: the Potency was 2310 nM (active).
Still for that read-out and setting: next, `Cc1cc(Nc2ccccc2)c2c([N+](=O)[O-])ccc(C)c2n1`: 259 nM (active).
Take `Cc1ccc([N+](=O)[O-])cc1NC(=O)C1CCN(S(C)(=O)=O)CC1`: the “activity change, negative = killing” value is -23.7% (inactive).
For the molecule `Nc1ccc(-c2cnc(-c3ccc(N)cc3)nc2)cc1`, the Potency is 4100 nM (active).
As to `Cc1ccc(CNC(=O)c2cc(S(=O)(=O)N3CCOCC3)cn2C)cc1`, the “activity change, negative = killing” value was -15.8% (inactive).
For `Cc1ccccc1C(=O)Nc1ccc2c(c1)OCCO2`, the Potency was 3650 nM (active).
For `O=[N+]([O-])c1ncccc1Oc1nc(-c2cccnc2)nc2ccccc12`, the Potency was 2050 nM (active).
Still for that read-out and setting: next, `C(=C\c1cnc2ccccc2n1)/c1ccc2c(c1)OCO2`: 2310 nM (active).
`Cc1cc(Nc2ccccc2)c2c([N+](=O)[O-])cc(C)c(C)c2n1`: the Potency was 259 nM (active).
As to `O=C(NC1CCCCC1)c1ccc([N+](=O)[O-])o1`, the Potency was 1630 nM (active).
Still for that read-out and setting: next, `O=C(O)C1CCN(c2ccccc2[N+](=O)[O-])CC1`: 5790 nM (active).
The same measure, in the same setting: next, `O=C(O)C1CCN(c2ccc([N+](=O)[O-])cc2[N+](=O)[O-])CC1`: 1160 nM (active); `O=C(CSc1nnc(NC(=O)c2ccccc2)s1)NCc1ccco1`: 4600 nM (active); `Cc1cccc(NC(=O)c2ccc([N+](=O)[O-])s2)n1`: 3650 nM (active).
`O=C(Nc1nc2c(F)cc(F)cc2s1)c1ccc([N+](=O)[O-])o1`: the Potency was 1160 nM (active).
With `O=C(Nc1ccccc1O)c1ccc([N+](=O)[O-])cc1`, the Potency is 9180 nM (active).
With `CN(C)S(=O)(=O)c1ccc(N2CCCC2)c(C(=O)N2CCN(c3ccc([N+](=O)[O-])cc3)CC2)c1`, the Potency is 1830 nM (active).
Same read-out and setting: next, `O=C(COc1cccnc1[N+](=O)[O-])Nc1cc(Cl)ccc1Cl`: 4600 nM (active).
Still for that read-out and setting: next, `Cc1ccc(Nc2cc(C)nc3c(C)ccc([N+](=O)[O-])c23)cc1`: 146 nM (active); `CCn1cnc2c([N+](=O)[O-])c(NS(=O)(=O)c3ccc(C)cc3)ccc21`: 206 nM (active).
As for `CC1CC(C)C(=NNC(N)=O)C(C(O)CC2CCC(=O)NC2=O)C1` (stereo not given), the Potency is 163 nM (active).
The same measure, in the same setting: next, `Cc1cccc(NC(=O)CN2C(=O)S/C(=C\c3ccc(O)c([N+](=O)[O-])c3)C2=O)c1`: 1300 nM (active).
Still for that read-out and setting: next, `Cc1ccccc1NC(=O)c1ccc([N+](=O)[O-])o1`: 1830 nM (active); `COc1ccc(-c2nc(NCCCN(C)C)c3ccccc3n2)cc1`: 818 nM (active); `COc1cc2c(cc1OC)CN(C(=O)c1ccc([N+](=O)[O-])o1)CC2`: 2050 nM (active).
For `Cc1ccc([N+](=O)[O-])c(C(=O)Nc2cccnc2Cl)c1`, the “activity change, negative = killing” value is -9.71% (inactive).
For `Cc1ccc(S(=O)(=O)N2[C@@H](c3ccc(F)cc3)C(C(=O)O)=CC[C@H]2c2ccc(Cl)cc2)cc1`, the “activity change, negative = killing” value is -46% (inactive).
Turning to `COCCn1c(C)cc(/C=C2\NC(=S)N(C)C2=O)c1C`, the “activity change, negative = killing” value is -34.6% (inactive).
As for `O=c1/c(=C/c2ccc(O)c([N+](=O)[O-])c2)sc2nc3ccccc3n12`, the Potency is 2590 nM (active).
